Results on 4 molecules are retold here after PubChem BioAssay (EPA / NIEHS).

Assay [1] in a line: BSK_LPS_PGE2: BioMAP Diversity Plus: LPS Assay for Prostaglandin E2 (PGE2) Biomarker Activity (AID 2283082).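 On AC50: secreted prostaglandin E2 measured by ELISA in LPS-stimulated co-culture.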 The following applies: primary human HUVEC with PBMC; actives raise or lower the signal. Summed up:
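HUVEC plus human PBMC co-culture stimulated with LPS; secreted PGE2 quantified by ELISA 24 h after chemical dosing. Activity fitted bidirectionally against DMSO baseline; parallel SRB staining (0.1% SRB after 10% TCA fixation, 560 nm) flags overt cytotoxicity.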

Read-out in assay [2]: Macrophage colony-stimulating factor (MCSF), CSF1 (gene 1435)
The assay is described as follows: BSK_LPS_MCSF: BioMAP Diversity Plus: LPS Assay for Macrophage colony-stimulating factor (MCSF) Biomarker Activity (AID 2283083). Conditions: primary human HUVEC with PBMC; actives raise or lower the signal. Summed up: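 HUVEC + PBMC co-culture (human primary), 24 h post-dose; M-CSF by ELISA; gain/loss of signal fitted bidirectionally vs DMSO baseline.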

Read-out in assay [3]: Tissue Factor, F3 (gene 2152)
Put plainly: BSK_LPS_TissueFactor: BioMAP Diversity Plus: LPS Assay for Tissue Factor Biomarker Activity (AID 2283084). The following applies: primary human HUVEC with PBMC; actives raise or lower the signal. Summed up:
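HUVEC/PBMC co-culture, LPS-activated; CD142 ELISA read 24 h post-dose; bidirectional curve fit vs DMSO negative control.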

Read-out in assay [4]: Tumor necrosis factor (Homo sapiens) (UniProt P01375)
The assay is described as follows: BSK_LPS_TNFa: BioMAP Diversity Plus: LPS Assay for Tumour Necrosis Factor alpha (TNFa) Biomarker Activity (AID 2283085). The following applies: primary human HUVEC with PBMC; actives raise or lower the signal. Summed up: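 Human umbilical vein endothelial cells co-cultured with PBMC and stimulated with LPS. TNFa was measured by ELISA 24 h after chemical dosing, fitted bidirectionally relative to DMSO.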

Read-out in assay [5]: Vascular cell adhesion molecule 1 (VCAM1), VCAM1 (gene 7412)
Put plainly: BSK_LPS_VCAM1: BioMAP Diversity Plus: LPS Assay for Vascular cell adhesion molecule 1 (VCAM1) Biomarker Activity (AID 2283086). The following applies: primary human HUVEC with PBMC; actives raise or lower the signal. The essentials: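 Human umbilical vein endothelial cells co-cultured with PBMC and stimulated with LPS; VCAM-1 measured by ELISA 24 h after dosing. Bidirectional curve fitting against DMSO baseline; cytotoxicity tracked in parallel by SRB total-protein staining.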

Read-out in the next assay: CD38, CD38 (gene 952)
The assay is described as follows: BSK_SAg_CD38: BioMAP Diversity Plus: SAg Assay for CD38 Biomarker Activity (AID 2283087). The following applies: primary human HUVEC with PBMC; actives raise or lower the signal. The essentials:
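Human HUVEC plus PBMC co-culture stimulated with superantigen; CD38 measured by ELISA 24 h after chemical dosing. Fluorescence read-out, bidirectional fit against DMSO; cytotoxicity tracked in parallel by SRB and Alamar Blue.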

Read-out in the next assay: CD40, CD40 (gene 958)
Put plainly: BSK_SAg_CD40: BioMAP Diversity Plus: SAg Assay for CD40 Biomarker Activity (AID 2283088). Conditions: primary human HUVEC with PBMC; actives raise or lower the signal. The essentials:
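HUVEC/PBMC co-culture, 24 h post-dose; CD40 by ELISA, fluorescence intensity; bidirectional fit vs DMSO negative control.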

Read-out in the next assay: CD69, CD69 (gene 969)
Put plainly: BSK_SAg_CD69: BioMAP Diversity Plus: SAg Assay for CD69 Biomarker Activity (AID 2283089).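 On AC50: cell surface CD69 protein quantified by ELISA with fluorescence detection.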 The following applies: primary human HUVEC with PBMC; actives raise or lower the signal. The essentials: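 Values derive from bidirectional fitting relative to DMSO vehicle. Cells: umbilical vein endothelium plus peripheral blood mononuclear cells, treated 24 h before fluorescent ELISA for CD69.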

Read-out in assay [6]: Monocyte Chemoattractant Protein-1 (MCP1), CCL2 (gene 6347)
The assay is described as follows: BSK_SAg_MCP1: BioMAP Diversity Plus: SAg Assay for Monocyte Chemoattractant Protein-1 (MCP1) Biomarker Activity (AID 2283090). Conditions: primary human HUVEC with PBMC; actives raise or lower the signal. The essentials: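 MCP-1 levels in the endothelial–PBMC SAg co-culture were quantified by ELISA at 24 h post-dosing; both increases and decreases versus DMSO scored. Cytotoxicity monitored by SRB total protein in parallel cultures.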

Read-out in assay [7]: E-selectin (Homo sapiens) (UniProt P16581)
Put plainly: BSK_SAg_Eselectin: BioMAP Diversity Plus: SAg Assay for Eselectin Biomarker Activity (AID 2283091). Conditions: primary human HUVEC with PBMC; actives raise or lower the signal. The essentials: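 E-selectin ELISA readout at 24 h post-dosing in human umbilical vein endothelial cell/PBMC co-culture; gain or loss of signal fitted relative to DMSO baseline.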

Read-out in assay [8]: Monokine induced gamma interferon (MIG), CXCL9 (gene 4283)
Put plainly: BSK_SAg_MIG: BioMAP Diversity Plus: SAg Assay for Monokine induced gamma interferon (MIG) Biomarker Activity (AID 2283092). Conditions: primary human HUVEC with PBMC; actives raise or lower the signal. Summed up: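 Values reflect bidirectional fitting of ELISA-measured MIG against DMSO vehicle, taken 24 h after dosing of a co-culture of human umbilical vein endothelial cells and peripheral blood mononuclear cells.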

Assay [9] can be described thus: BSK_SAg_PBMCCytotoxicity: PBMC Cytotoxicity Assessment in the BioMAP Diversity Plus: SAg Assay (AID 2283093).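 Further: PBMC viability measured as Alamar Blue reduction fluorescence at 546/580 nm; fitted both ways against DMSO so a hit may be loss or gain of signal.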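 On AC50: PBMC superantigen activated with SEB plus TSST-1 one hour after compound addition.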 Conditions: primary human HUVEC with PBMC. The essentials:
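Human umbilical vein endothelial cells co-cultured with PBMC; PBMC (75,000/well) pre-treated with compound 1 h, then activated with SEB and TSST-1 (20 ng/mL final each) for 90 h. Alamar Blue added 6 h, fluorescence 546/580 nm; bidirectional fit versus DMSO.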

Read-out in assay [10]: Interleukin-8 (IL8), CXCL8 (gene 3576)
The assay is described as follows: BSK_SAg_IL8: BioMAP Diversity Plus: SAg Assay for Interleukin-8 (IL8) Biomarker Activity (AID 2283094). The following applies: primary human HUVEC with PBMC; actives raise or lower the signal. Summed up: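 Human umbilical vein endothelial cells co-cultured with PBMC, stimulated with superantigen; IL-8 measured by ELISA 24 h after chemical dosing. Bidirectional fitting versus DMSO; SRB staining in parallel cultures tracks cytotoxicity.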

Assay [11] is described as follows: BSK_SAg_Proliferation: Cell Proliferation Assessment in the BioMAP Diversity Plus: SAg Assay (AID 2283095). Conditions: primary human HUVEC with PBMC. The essentials: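 Human umbilical vein endothelial cells co-cultured with PBMC; sulforhodamine B total-protein staining (0.1% SRB after 10% TCA fixation, absorbance 560 nm) at 96 h in sub-confluent culture. Fitted bidirectionally against DMSO.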

Assay [12] in a line: BSK_SAg_SRB: Viability Assessment in the BioMAP Diversity Plus: SAg Assay (AID 2283096).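 Further: cells read one day after compound addition; hits may be either gain or loss of signal compared with DMSO.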 The following applies: primary human HUVEC with PBMC. The essentials:
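Endothelial/PBMC primary human co-culture; compound 24 h; fix 10% TCA, stain 0.1% SRB, A560; protein content as cytotoxicity proxy; bidirectional curve fit, DMSO = baseline.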

Assay [13] concerns the target human CYP2A6, CYP2A6 (gene 1548) (UniProt P11509). Put plainly: NVS_ADME_hCYP2A6: NovaScreen (NVS) CYP450-related Enzyme Activity (ADME) Assay for human CYP2A6 (AID 2283099; active means hit-call score of the fitted dose curve at least 0.9, where 1 is the maximum). The essentials:
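Insect-cell-expressed human CYP2A6 enzyme activity measured by fluorescence intensity 0.5 hour post-dosing. Compounds screened at 10 uM in duplicate, then hits tested singly in concentration series (max 20 uM); acetonitrile baseline.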

In assay [14] the target is human CYP1A1, CYP1A1 (gene 1543) (UniProt P04798). Put plainly: NVS_ADME_hCYP1A1: NovaScreen (NVS) CYP450-related Enzyme Activity (ADME) Assay for human CYP1A1 (AID 2283100; active means hit-call score of the fitted dose curve at least 0.9, where 1 is the maximum). The essentials: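 Read-out: fluorescence intensity from enzymatic turnover of substrate by recombinant CYP1A1, loss of signal indicating inhibition. Incubation 1 h post-dose. Primary single-point 10 uM in duplicate; actives rerun singly with top concentration 20 uM.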
Chain of human CYP1A1, CYP1A1 (gene 1543) (P04798 whole entry, looked up): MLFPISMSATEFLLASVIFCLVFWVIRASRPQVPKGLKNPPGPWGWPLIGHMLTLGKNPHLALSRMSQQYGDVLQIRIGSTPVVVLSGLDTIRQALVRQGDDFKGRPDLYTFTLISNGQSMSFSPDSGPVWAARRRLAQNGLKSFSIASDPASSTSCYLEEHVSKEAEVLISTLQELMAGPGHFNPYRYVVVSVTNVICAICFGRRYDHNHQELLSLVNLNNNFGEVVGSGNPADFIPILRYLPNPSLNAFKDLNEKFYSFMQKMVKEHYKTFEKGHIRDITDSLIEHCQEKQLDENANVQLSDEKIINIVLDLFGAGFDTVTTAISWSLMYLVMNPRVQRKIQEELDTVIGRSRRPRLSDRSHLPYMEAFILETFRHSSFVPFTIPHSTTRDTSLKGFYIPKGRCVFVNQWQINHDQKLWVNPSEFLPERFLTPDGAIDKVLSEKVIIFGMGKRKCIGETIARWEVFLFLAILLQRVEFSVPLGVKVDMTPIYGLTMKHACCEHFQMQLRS

In assay [15] the target is human CYP2B6, CYP2B6 (gene 1555) (UniProt P20813). Put plainly: NVS_ADME_hCYP2B6: NovaScreen (NVS) CYP450-related Enzyme Activity (ADME) Assay for human CYP2B6 (AID 2283101; active means hit-call score of the fitted dose curve at least 0.9, where 1 is the maximum). Summed up: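 Compounds were first screened in duplicate at 10 uM against recombinant enzyme, with the fluorescent product measured after 1 hour. Active compounds were retested over a concentration series. Loss of fluorescence versus acetonitrile control was scored as reduced enzyme activity.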
Chain of human CYP2B6, CYP2B6 (gene 1555) (P20813 whole entry, looked up): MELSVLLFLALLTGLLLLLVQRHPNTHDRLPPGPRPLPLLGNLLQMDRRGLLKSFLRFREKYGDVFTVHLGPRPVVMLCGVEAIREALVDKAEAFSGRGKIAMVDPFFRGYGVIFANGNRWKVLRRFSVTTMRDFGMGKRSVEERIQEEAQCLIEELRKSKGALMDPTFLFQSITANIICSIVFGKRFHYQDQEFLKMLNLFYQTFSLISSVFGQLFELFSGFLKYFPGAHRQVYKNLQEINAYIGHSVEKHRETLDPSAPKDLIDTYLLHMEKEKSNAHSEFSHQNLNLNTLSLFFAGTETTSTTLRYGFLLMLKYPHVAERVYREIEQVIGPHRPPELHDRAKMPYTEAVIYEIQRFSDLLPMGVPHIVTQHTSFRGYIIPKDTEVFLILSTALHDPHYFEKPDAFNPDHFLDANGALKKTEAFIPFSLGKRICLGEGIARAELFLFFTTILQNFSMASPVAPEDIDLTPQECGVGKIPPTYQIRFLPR

Assay [16] has as its target human CYP1A2, CYP1A2 (gene 1544) (UniProt P05177). Put plainly: NVS_ADME_hCYP1A2: NovaScreen (NVS) CYP450-related Enzyme Activity (ADME) Assay for human CYP1A2 (AID 2283102; active means hit-call score of the fitted dose curve at least 0.9, where 1 is the maximum;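 on AC50: potency for inhibition since loss of fluorescence marks reduced CYP1A2 activity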). Summed up: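 Fluorescence-intensity enzyme activity read-out, taken 0.5 h post-dosing, using insect-cell-derived recombinant CYP1A2 and specific fluorescent substrate. Acetonitrile served as negative control/baseline. Single-concentration duplicate screen at 10 uM, then concentration-response follow-up.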

Assay [17] concerns the target human CYP19A1, CYP19A1 (gene 1588) (UniProt P11511). Put plainly: NVS_ADME_hCYP19A1: NovaScreen (NVS) CYP450-related Enzyme Activity (ADME) Assay for human CYP19A1 (AID 2283098; active means hit-call score of the fitted dose curve at least 0.9, where 1 is the maximum). Summed up:
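Cell-free enzyme assay with recombinant protein and a specific fluorogenic substrate, read by fluorescence intensity 0.5 h after dosing. Primary screen ran in duplicate at 10 uM; actives were retested in concentration series. Loss of signal versus acetonitrile baseline.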

Results filed as inconclusive are left out. Activity calls are given as the source filed them. How the source made its calls, unless noted: active means hit-call score of the fitted dose curve at least 0.9, where 1 is the maximum; inactive means score below 0.9.

What is called AC50 is the concentration giving half of the maximal activity seen.

Chain of Tumor necrosis factor (Homo sapiens) (P01375 whole entry, looked up): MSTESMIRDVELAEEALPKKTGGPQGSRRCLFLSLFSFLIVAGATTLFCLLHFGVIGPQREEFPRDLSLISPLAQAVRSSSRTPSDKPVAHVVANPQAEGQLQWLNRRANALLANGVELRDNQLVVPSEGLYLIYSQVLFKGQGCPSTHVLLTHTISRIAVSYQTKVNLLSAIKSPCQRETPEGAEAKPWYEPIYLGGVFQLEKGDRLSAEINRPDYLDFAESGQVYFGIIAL
Chain of E-selectin (Homo sapiens) (P16581 whole entry, looked up): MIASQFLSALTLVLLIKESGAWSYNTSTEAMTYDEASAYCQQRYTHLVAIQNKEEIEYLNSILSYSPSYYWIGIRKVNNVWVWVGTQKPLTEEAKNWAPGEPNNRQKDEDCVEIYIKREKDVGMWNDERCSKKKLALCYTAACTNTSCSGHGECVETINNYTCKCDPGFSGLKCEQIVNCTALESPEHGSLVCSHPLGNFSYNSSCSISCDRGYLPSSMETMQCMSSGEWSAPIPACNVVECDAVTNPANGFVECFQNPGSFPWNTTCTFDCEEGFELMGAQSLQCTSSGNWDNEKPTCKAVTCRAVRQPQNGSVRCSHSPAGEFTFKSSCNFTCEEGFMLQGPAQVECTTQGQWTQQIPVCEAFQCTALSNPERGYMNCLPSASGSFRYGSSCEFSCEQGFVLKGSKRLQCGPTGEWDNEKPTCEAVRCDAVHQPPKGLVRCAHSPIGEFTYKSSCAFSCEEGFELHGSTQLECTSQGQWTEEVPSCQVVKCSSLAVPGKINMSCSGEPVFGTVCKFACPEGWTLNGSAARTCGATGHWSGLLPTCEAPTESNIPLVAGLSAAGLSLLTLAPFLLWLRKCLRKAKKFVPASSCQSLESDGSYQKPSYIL
Chain of human CYP2A6, CYP2A6 (gene 1548) (P11509 whole entry, looked up): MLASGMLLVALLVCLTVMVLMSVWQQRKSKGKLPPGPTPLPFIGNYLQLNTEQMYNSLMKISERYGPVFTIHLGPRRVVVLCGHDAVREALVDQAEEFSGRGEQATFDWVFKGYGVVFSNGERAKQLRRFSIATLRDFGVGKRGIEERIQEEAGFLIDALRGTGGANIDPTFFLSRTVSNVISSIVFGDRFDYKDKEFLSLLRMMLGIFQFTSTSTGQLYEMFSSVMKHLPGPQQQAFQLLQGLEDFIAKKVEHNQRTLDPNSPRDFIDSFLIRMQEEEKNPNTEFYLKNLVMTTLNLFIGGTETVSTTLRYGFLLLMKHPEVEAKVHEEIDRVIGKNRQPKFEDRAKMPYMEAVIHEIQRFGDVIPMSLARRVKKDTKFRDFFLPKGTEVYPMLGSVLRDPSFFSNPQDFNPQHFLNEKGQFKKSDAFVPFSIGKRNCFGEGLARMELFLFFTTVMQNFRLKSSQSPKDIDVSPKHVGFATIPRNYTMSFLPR
Chain of human CYP1A2, CYP1A2 (gene 1544) (P05177 whole entry, looked up): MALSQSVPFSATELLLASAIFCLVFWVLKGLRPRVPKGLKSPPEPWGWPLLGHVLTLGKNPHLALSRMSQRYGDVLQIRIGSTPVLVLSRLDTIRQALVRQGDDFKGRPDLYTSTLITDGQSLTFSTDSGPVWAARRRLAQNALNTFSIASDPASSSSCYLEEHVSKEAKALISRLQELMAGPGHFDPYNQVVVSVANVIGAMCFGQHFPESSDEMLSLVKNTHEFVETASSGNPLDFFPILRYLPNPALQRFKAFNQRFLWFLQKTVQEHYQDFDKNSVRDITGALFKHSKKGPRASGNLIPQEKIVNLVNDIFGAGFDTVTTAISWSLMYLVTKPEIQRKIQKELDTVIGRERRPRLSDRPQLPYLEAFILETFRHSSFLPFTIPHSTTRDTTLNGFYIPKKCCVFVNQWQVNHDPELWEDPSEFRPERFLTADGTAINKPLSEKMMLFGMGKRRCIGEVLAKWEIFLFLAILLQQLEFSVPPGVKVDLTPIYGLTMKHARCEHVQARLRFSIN
Chain of human CYP19A1, CYP19A1 (gene 1588) (P11511 whole entry, looked up): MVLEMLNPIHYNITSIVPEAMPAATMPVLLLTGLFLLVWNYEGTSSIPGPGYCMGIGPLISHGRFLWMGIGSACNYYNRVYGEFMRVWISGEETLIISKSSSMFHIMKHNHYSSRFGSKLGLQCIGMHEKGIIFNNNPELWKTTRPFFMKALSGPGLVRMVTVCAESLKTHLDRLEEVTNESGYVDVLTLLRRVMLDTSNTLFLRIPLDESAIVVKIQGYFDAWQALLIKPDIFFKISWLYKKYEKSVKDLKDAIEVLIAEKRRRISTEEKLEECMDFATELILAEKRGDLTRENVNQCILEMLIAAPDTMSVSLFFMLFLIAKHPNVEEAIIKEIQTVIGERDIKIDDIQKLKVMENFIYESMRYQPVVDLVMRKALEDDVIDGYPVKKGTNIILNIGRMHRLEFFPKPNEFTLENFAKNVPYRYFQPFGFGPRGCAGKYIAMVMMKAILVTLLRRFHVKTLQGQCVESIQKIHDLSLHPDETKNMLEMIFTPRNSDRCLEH

As for `Nc1ccc(N=Nc2ccccc2)cc1`, the AC50 in assay [1] is 3.55 µM (active); in assay [4] it was 6.01 µM (active); in assay [5], 14.2 µM (active); in [15], 0.261 µM (active). Further, the outcome is “inactive” in assay [2]; “inactive” in assay [3]; “inactive” with CD38, CD38 (gene 952); “inactive” with CD40, CD40 (gene 958); “inactive” with CD69, CD69 (gene 969); “inactive” in [6]. The result in [7], in [8], in [9], in [10], in [11] and in [12] was inactive. The result in assay [13], in assay [14] and in assay [16] was inactive.

`Clc1ccc(C(c2ccc(Cl)cc2)C(Cl)(Cl)Cl)cc1`: in assay [1], the outcome was inactive. The AC50 in [2] was 19.5 µM (active); in assay [3] it was 38.7 µM (active); in assay [4], 24.8 µM (active); in [5] it was 28.7 µM (active); with CD40, CD40 (gene 958), 23.2 µM (active); with CD69, CD69 (gene 969), 25.5 µM (active). In addition, the AC50 in [6] was 30 µM (active); in assay [7], 38.2 µM (active); in assay [8] it was 35.1 µM (active); in assay [9], 15.5 µM (active); in assay [10] it was 17 µM (active); in assay [11] it was 12.7 µM (active). Further, in [12], the AC50 was 21.6 µM (active).

For `O=[N+]([O-])C(Br)(CO)CO`, the result in assay [1] and in assay [13] was inactive. Moreover, the AC50 in assay [2] was 28.9 µM (active); in [3], 28.4 µM (active); in assay [4] it was 31.7 µM (active); in assay [5] it was 30.1 µM (active); with CD38, CD38 (gene 952), 31.3 µM (active); in the assay with CD40, CD40 (gene 958), 28.1 µM (active). In addition, the concentration at half-maximal activity (AC50) is 28.5 µM (active) with CD69, CD69 (gene 969); 31.1 µM (active) in [6]; 24.7 µM (active) in [7]; 39.1 µM (active) in assay [8]; 22.5 µM (active) in assay [9]; 27.6 µM (active) in assay [10]. The AC50 in assay [11] was 8.35 µM (active); in assay [12], 30.6 µM (active); in assay [14] it was 12.7 µM (active); in assay [16], 3.15 µM (active).

For the molecule `CS(=O)(=O)NC(=O)c1cc(Oc2ccc(C(F)(F)F)cc2Cl)ccc1[N+](=O)[O-]`, the outcome in assay [1] was “inactive”; in [2] it was “inactive”; in assay [3] it was “inactive”; in assay [4], “inactive”; in assay [5] it was “inactive”; with CD38, CD38 (gene 952), “inactive”. For the same molecule, the outcome with CD40, CD40 (gene 958) is “inactive”; in the assay with CD69, CD69 (gene 969), “inactive”; in assay [6] it was “inactive”; in assay [7], “inactive”; in assay [8], “inactive”; in assay [9], “inactive”. The outcome in assay [10], in [11], in assay [12] and in assay [17] was inactive.
